Data: PubChem BioAssay (NCI)
This is part of a sample that, as a whole, favours compounds with a hit. Of some 83,000 tested, about 20% had one in any assay.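 A percent growth of 40 corresponds to 60% growth inhibition; 0 means no net growth; -100 means all cells died. Active threshold: below 10.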 Active and inactive are the calls of the source.

Assays:
Assay in all cases: NCI-60 one-dose screen, 48 h (100 = growth as untreated, 0 = no growth, -100 = all killed)
Conditions in all cases: 10 µM
DU-145 prostate = test system: DU-145 prostate
K-562 leukemia = test system: K-562 leukemia
MDA-MB-231 breast = test system: MDA-MB-231 breast
RXF 393 renal = test system: RXF 393 renal
SF-268 CNS = test system: SF-268 CNS
SF-295 CNS = test system: SF-295 CNS
SF-539 CNS = test system: SF-539 CNS
UACC-257 melanoma = test system: UACC-257 melanoma
M14 melanoma = test system: M14 melanoma
MALME-3M melanoma = test system: MALME-3M melanoma

Measured: growth

COC(=O)CCCCCCCCC(C)c1ccc(C(C)=O)cc1 (centres undefined)
inactive: DU-145 prostate 108% | K-562 leukemia 92.3% | MDA-MB-231 breast 119% | RXF 393 renal 111% | SF-268 CNS 104% | SF-295 CNS 92.1% | SF-539 CNS 101% | UACC-257 melanoma 119% | M14 melanoma 121%

CC(=O)Oc1ccc(C2=Cc3ccc(OC(C)=O)cc3OC2C)cc1 (centres undefined)
inactive: DU-145 prostate 62.8% | K-562 leukemia 28.4% | MDA-MB-231 breast 67.9% | RXF 393 renal 68.9% | SF-268 CNS 57.9% | SF-295 CNS 69.9% | SF-539 CNS 28% | UACC-257 melanoma 81.3% | M14 melanoma 49.8%

CN(C)c1ccc2cc(-c3cc4c(oc3=O)-c3ccccc3OC4O)c(=O)oc2c1 (centres undefined)
inactive: DU-145 prostate 11% | SF-268 CNS 56.9% | SF-539 CNS 19% | UACC-257 melanoma 42.9%
active: K-562 leukemia -55.8% | MALME-3M melanoma -59.3% | MDA-MB-231 breast -39.8% | SF-295 CNS -56.4% | M14 melanoma -47.8%

NC(=O)C12C(=O)NC(=O)C1(C(=O)O)C21CCCC1 (centres undefined)
inactive: DU-145 prostate 133% | K-562 leukemia 108% | MDA-MB-231 breast 98.9% | RXF 393 renal 122% | SF-268 CNS 114% | SF-295 CNS 110% | SF-539 CNS 113% | UACC-257 melanoma 103% | M14 melanoma 105%

Nc1cc2c(cc1Cl)-c1ccc(Cl)cc1C2=O
inactive: DU-145 prostate 105% | K-562 leukemia 89.9% | MDA-MB-231 breast 82.5% | RXF 393 renal 131% | SF-268 CNS 93.8% | SF-295 CNS 115% | SF-539 CNS 78.2% | UACC-257 melanoma 103% | M14 melanoma 104%

CCSc1nc2c([nH]1)c(=O)n(C)c(=S)n2C
inactive: DU-145 prostate 112% | K-562 leukemia 115% | MDA-MB-231 breast 116% | RXF 393 renal 117% | SF-268 CNS 106% | SF-295 CNS 114% | SF-539 CNS 97.9% | UACC-257 melanoma 108% | M14 melanoma 109%

CC(=O)OC1Oc2ccccc2-c2oc(=O)c(-c3ccc(F)cc3)cc21 (centres undefined)
inactive: DU-145 prostate 92.4% | K-562 leukemia 87.7% | MALME-3M melanoma 99.5% | MDA-MB-231 breast 73.1% | SF-268 CNS 81.4% | SF-295 CNS 89.1% | SF-539 CNS 86.4% | UACC-257 melanoma 58.6% | M14 melanoma 100%

COc1ccc(-c2csc(-c3cc(Cl)cc(Cl)c3Cl)n2)cc1
inactive: DU-145 prostate 99.8% | K-562 leukemia 83.9% | MALME-3M melanoma 77.7% | MDA-MB-231 breast 73.6% | SF-268 CNS 97.1% | SF-295 CNS 103% | SF-539 CNS 94.8% | UACC-257 melanoma 46.2% | M14 melanoma 97.7%

CC(=O)Nc1nc(C)c(C(=O)N/N=C/c2cccn2C)s1
inactive: DU-145 prostate 106% | K-562 leukemia 54.3% | MDA-MB-231 breast 102% | RXF 393 renal 119% | SF-268 CNS 95.9% | SF-295 CNS 114% | SF-539 CNS 103% | UACC-257 melanoma 120% | M14 melanoma 115%

CC(C)/C(=N/O)c1ccccc1
inactive: DU-145 prostate 114% | K-562 leukemia 104% | MDA-MB-231 breast 99.8% | RXF 393 renal 121% | SF-268 CNS 112% | SF-295 CNS 103% | SF-539 CNS 94.6% | UACC-257 melanoma 109% | M14 melanoma 109%

C/C(=N/NC(=O)c1sc(=S)n(C)c1N)c1cc2cc(Cl)ccc2o1
inactive: DU-145 prostate 87.2% | K-562 leukemia 72.8% | MALME-3M melanoma 113% | MDA-MB-231 breast 68.9% | SF-268 CNS 80.2% | SF-295 CNS 109% | SF-539 CNS 99.2% | M14 melanoma 91.7%
active: UACC-257 melanoma 5.89%

N#C/C(=C\N1C(=O)/C(=C/c2cccc([N+](=O)[O-])c2)SC1=S)c1nc2ccccc2s1
inactive: DU-145 prostate 99.6% | K-562 leukemia 77.1% | MDA-MB-231 breast 79.7% | RXF 393 renal 105% | SF-268 CNS 85.3% | SF-295 CNS 86.9% | SF-539 CNS 80.3% | UACC-257 melanoma 68.3% | M14 melanoma 81%

Oc1[nH]c2ccccc2c1/C=c1/cc2c(c(-c3ccc(C(F)(F)F)cc3)n1)=Nc1ccccc1-2
inactive: DU-145 prostate 62.5% | K-562 leukemia 22.8% | MDA-MB-231 breast 45.6% | RXF 393 renal 56.1% | SF-268 CNS 79.1% | SF-295 CNS 37% | SF-539 CNS 83.5% | UACC-257 melanoma 82.4% | M14 melanoma 33.5%

COc1cc([C@@H]2c3cc4c(cc3[C@H](SC(=N)N)[C@H]3COC(=O)[C@H]23)OCO4)cc(OC)c1OC
active: DU-145 prostate 6.78% | MDA-MB-231 breast -5.46% | SF-295 CNS -20.4% | SF-539 CNS -22.5%
inactive: K-562 leukemia 13.8% | RXF 393 renal 27.1% | SF-268 CNS 30.3% | UACC-257 melanoma 57.1% | M14 melanoma 16.9%

CCOC(=O)c1sc(NC(=O)c2cc(OC)c(OC)c(OC)c2)nc1C
inactive: DU-145 prostate 110% | K-562 leukemia 51.2% | MDA-MB-231 breast 96.3% | RXF 393 renal 119% | SF-268 CNS 97.3% | SF-295 CNS 110% | SF-539 CNS 103% | UACC-257 melanoma 108% | M14 melanoma 118%

COc1ccc(C2=Cc3ccc(OC(C)=O)cc3OC2)cc1
inactive: DU-145 prostate 90.2% | K-562 leukemia 72.3% | MDA-MB-231 breast 52.5% | RXF 393 renal 94.7% | SF-268 CNS 87.9% | SF-295 CNS 104% | SF-539 CNS 85.7% | UACC-257 melanoma 99.7% | M14 melanoma 122%
